Results reported in PubChem BioAssay (NCI).
Compounds without any hit were thinned out: in the full panel of roughly 79,000, 15% have a hit. Cut-off read from the data, not from the text of the source: active = growth inhibition above about 70%; inactive = the rest.

Columns and labels:
[1] = NCI Yeast Anticancer Drug Screen. Data for the rad50 strain (AID 155);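 note: 0% = growth of vehicle-only cultures of the same strain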; conditions: S. cerevisiae rad50 strain growth inhibition; at 50.0 µM; stronger effect = higher value
Procedure, shortened: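 Vehicle-treated cultures provide the reference for the growth inhibition reported for compound-exposed, repair-deficient yeast.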

[2] = NCI Yeast Anticancer Drug Screen. Data for the mec2-1 strain (AID 157); conditions: S. cerevisiae mec2-1 strain, at 50.0 µM, stronger effect = higher value
Procedure, shortened: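 Readout is yeast growth inhibition, normalised to vehicle-treated controls, in the mec2-1 strain exposed to compound.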

[3] = NCI Yeast Anticancer Drug Screen. Data for the sgs1 mgt1 strain (AID 161);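 note: 0% = growth of cultures given vehicle only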; conditions: S. cerevisiae sgs1 mgt1 strain, at 50.0 µM, stronger effect = higher value
Procedure, shortened: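 Compounds are added to genetically altered yeast, and growth is compared with cultures given vehicle alone to give percent inhibition.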

[4] = NCI Yeast Anticancer Drug Screen. Data for the cln2 rad14 strain (AID 165);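 note: 0% = growth equal to vehicle treated cultures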; conditions: S. cerevisiae cln2 rad14 strain, at 50.0 µM, stronger effect = higher value
Procedure, shortened: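 Relative to vehicle controls, growth inhibition of compound-treated cln2 rad14 yeast was recorded.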

[5] = NCI Yeast Anticancer Drug Screen. Data for the mlh1 rad18 strain (AID 175); conditions: S. cerevisiae mlh1 rad18 strain growth inhibition; at 50.0 µM; stronger effect = higher value
Procedure, shortened: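 Test agents were incubated with a yeast strain of defined genotype (DNA damage repair defect). Inhibition of growth was derived by comparison with vehicle-exposed cultures.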

[6] = NCI Yeast Anticancer Drug Screen. Data for the bub3 strain (AID 167); conditions: S. cerevisiae bub3 mutant strain, at 50.0 µM, stronger effect = higher value
Procedure, shortened: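 Mutant yeast screening strain plus compound; vehicle-treated cultures serve as the 0% inhibition reference.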

Measured: growth inhibition

O=C(O)c1n[nH]nc1Cl
inactive: [1] -5.9% | [2] 0.7% | [3] 5.35% | [4] -4.2% | [5] 19.2%

COc1cc2c(c3c1c(=O)c1ccccc1n3C)C=C([N+](=O)[O-])C(C)(C)O2
inactive: [1] 1.4% | [2] -32.8% | [3] 16.6% | [4] 6.95% | [6] -39.5% | [5] -25.3%

C/C(=C\COc1cc(O)c2c(c1)C(=O)c1cc(C)cc(O)c1C2=O)CCC1OC1(C)C (stereo not given)
inactive: [1] 16.7% | [2] -22.9% | [3] 4.55% | [4] -0.65% | [6] -12.4% | [5] -53.7%

Cc1ccc(NC(=O)/C(=N\NC(N)=O)c2c(O)c3ccccc3[nH]c2=O)cc1
inactive: [1] 1.45% | [2] 4.6% | [3] -10.5% | [4] 7.85% | [6] -3.05% | [5] -33%

Cc1ccc(/C=C2/N=C(N/N=C\c3ccccc3)NC2=O)cc1
inactive: [1] -6.15% | [2] 14.9% | [3] -19.4% | [4] 1.75% | [5] -41.1%

C[C@@H]1C[C@](O)([C@@H](C)Cl)C(=O)O[C@@H]2CCN3CC=C(COC(=O)[C@]1(C)O)[C@H]23
inactive: [1] -14.2% | [2] -16.1% | [3] -7.95% | [4] -11.1% | [6] 5.7% | [5] -30.6%

CC1(C)S[C@H](CN)N[C@H]1C(=O)OC(c1ccccc1)c1ccccc1
inactive: [1] -4.3% | [2] -13.4% | [3] 5.25% | [4] -1% | [6] -11.2% | [5] -31.9%
